The values below come from PubChem BioAssay (NCI).

SMILES strings stand for the structures. This is part of a sample that, as a whole, favours compounds with a hit. Of some 83,000 tested, about 20% had one in any assay.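 The test compound was applied at a single concentration to cells in 96-well plates for 48 hours, and percent growth was recorded.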 Unmarked numbers belong to inactive results. Activity calls are given as the source filed them. Rule for the calls: active = growth percent below 10; inactive = the rest.

Some test systems named below: NCI-H23 lung; NCI-H226 lung; NCI-H322M lung; HOP-62 NSCLC; NCI-H460 lung; HOP-92 NSCLC; NCI-H522 lung; A549/ATCC NSCLC; 786-0 renal; COLO 205 colon; DU-145 prostate; K-562 leukemia; MALME-3M melanoma; MDA-MB-231 breast; RXF 393 renal; SF-268 CNS; SF-295 CNS; SF-539 CNS; UACC-257 melanoma; M14 melanoma.
Common to all, as to experiment: NCI-60 one-dose screen, 48 h (100 = growth as untreated, 0 = no growth, -100 = all killed)
Common to all, as to details: 10 µM unless noted

Regarding `COC(=O)[C@]1(C)CCC[C@]2(C)[C@H]3C[C@H]4C(C(C)C)=C[C@]3(CC[C@H]21)[C@@H]1C(=O)N(CCC#N)C(=O)[C@@H]14`, the growth with NCI-H23 lung was 93.7%; in the test with NCI-H226 lung, 81.9%; with NCI-H322M lung, 109%; in the test on HOP-62 NSCLC, 89.9%; in the test on NCI-H460 lung, 101%; with HOP-92 NSCLC, 81.1%. The growth in the test with NCI-H522 lung is 75.3%; in the test with A549/ATCC NSCLC, 86%; with 786-0 renal, 99.7%; in the test with COLO 205 colon it was 94.7%; in the test on DU-145 prostate, 99.4%; with K-562 leukemia, 55.8%. The growth in the test on MALME-3M melanoma is 103%; in the test on MDA-MB-231 breast, 89.5%; with RXF 393 renal, 86.7%; in the test on SF-268 CNS it was 89.4%; in the test on SF-295 CNS, 99.5%; in the test on SF-539 CNS, 98%. For the same compound, the growth in the test with UACC-257 melanoma is 85.4%; in the test on M14 melanoma, 83.1%.
`COc1cc(/C=C/C(=O)/C=C/c2cc3ccc(Cl)cc3n(Cc3ccccc3)c2=O)ccc1O`: the growth was -20.6% (active) in the test on NCI-H23 lung; -6.08% (active) in the test on NCI-H226 lung; 23.9% in the test on NCI-H322M lung; -6.74% (active) in the test on HOP-62 NSCLC; -29.1% (active) in the test on NCI-H460 lung; -5% (active) in the test on HOP-92 NSCLC. Also, the growth with NCI-H522 lung is -37.6% (active); in the test on A549/ATCC NSCLC it was -3.99% (active); in the test on 786-0 renal it was -55.7% (active); in the test with COLO 205 colon, 7.89% (active); with DU-145 prostate, -35.1% (active); in the test on K-562 leukemia, 3.2% (active). For the same compound, the growth in the test on MALME-3M melanoma is 4.83% (active); in the test with MDA-MB-231 breast, -16.7% (active); in the test on RXF 393 renal, -79.9% (active); in the test on SF-268 CNS, 13.7%; with SF-295 CNS, 5.91% (active); with SF-539 CNS, 9.94% (active). Further, the growth in the test with UACC-257 melanoma is -13.9% (active); in the test with M14 melanoma, -11.3% (active).
Consider `Nc1ccc(C2=NN(C(=O)c3cc(-c4ccc(Cl)cc4)nc4ccccc34)C(c3ccccc3)C2)cc1` (stereo not given), for which the growth in the test on NCI-H23 lung was 43.6%; in the test on NCI-H226 lung it was 53%; with NCI-H322M lung it was 45.7%; with HOP-62 NSCLC, 35.4%; in the test on NCI-H460 lung, 18.8%; in the test with HOP-92 NSCLC it was 50.9%. The growth with NCI-H522 lung was 24%; in the test on A549/ATCC NSCLC, 40.7%; in the test with 786-0 renal it was 21.7%; in the test on COLO 205 colon, 30%; in the test on DU-145 prostate, 33.2%; in the test with K-562 leukemia, 15.6%. Further, the growth in the test on MALME-3M melanoma is 52.5%; in the test with MDA-MB-231 breast, 61.2%; in the test on RXF 393 renal, -3.58% (active); in the test on SF-268 CNS, 57.3%; in the test with SF-295 CNS, 13.1%; in the test with SF-539 CNS, 14.9%. Moreover, the growth was 55.3% in the test on UACC-257 melanoma and 16.9% in the test on M14 melanoma.
With `COc1ccc(OCC(=O)OC(C)C)cc1`, the growth in the test on NCI-H23 lung was 90.6%; with NCI-H226 lung it was 95.3%; with NCI-H322M lung, 94%; in the test on HOP-62 NSCLC, 101%; with NCI-H460 lung, 105%; in the test on HOP-92 NSCLC, 104%. In addition, the growth was 97.9% with NCI-H522 lung; 102% with A549/ATCC NSCLC; 104% with 786-0 renal; 104% in the test on COLO 205 colon; 101% in the test on DU-145 prostate; 98.7% in the test on K-562 leukemia. Besides, the growth with MALME-3M melanoma was 91.1%; in the test on MDA-MB-231 breast, 98.1%; in the test with RXF 393 renal it was 80.5%; in the test with SF-268 CNS, 92.5%; in the test on SF-295 CNS it was 96.6%; with SF-539 CNS, 98%. In addition, the growth is 97.7% in the test on UACC-257 melanoma and 98.6% in the test on M14 melanoma.
With `COc1ccc(-c2nnc(N3CCN(C(=O)CN4CCN(c5ccc(OC)cc5)CC4)CC3)nc2-c2ccc(OC)cc2)cc1`, the growth in the test on NCI-H23 lung was 21.4%; in the test with NCI-H226 lung, -81.4% (active); with NCI-H322M lung, 32.6%; with HOP-62 NSCLC, 1.58% (active); in the test on NCI-H460 lung it was 29.3%; in the test on HOP-92 NSCLC, -62.9% (active). For the same compound, the growth in the test on NCI-H522 lung was -84.5% (active); in the test with A549/ATCC NSCLC, 59.1%; in the test on 786-0 renal it was 26.3%; with COLO 205 colon, 19%; with DU-145 prostate, -16.3% (active); in the test on K-562 leukemia, -56.7% (active). Further, the growth with MALME-3M melanoma is -72.7% (active); with MDA-MB-231 breast, 8.6% (active); in the test on RXF 393 renal it was -34.8% (active); in the test with SF-268 CNS it was -32.4% (active); in the test on SF-295 CNS it was -60.6% (active); in the test with SF-539 CNS it was 32%. Also, the figures for the growth in the test with UACC-257 melanoma and with M14 melanoma were -8.52% (active) and -17.3% (active), respectively.
With `COc1cc(NCC(=O)Nc2cc(Nc3cccc(C(F)(F)F)c3)ncn2)c(Cl)c(OC)c1Cl`, the growth with NCI-H23 lung was 91.9%; in the test with NCI-H226 lung, 94.9%; in the test on NCI-H322M lung, 101%; with HOP-62 NSCLC, 87.6%; in the test with NCI-H460 lung, 103%; with HOP-92 NSCLC, 92.7%. The growth is 67.8% with NCI-H522 lung; 81.2% in the test on A549/ATCC NSCLC; 97.2% with 786-0 renal; 104% with COLO 205 colon; 97.4% in the test with DU-145 prostate; 85.6% in the test with K-562 leukemia. The growth with MALME-3M melanoma is 115%; with MDA-MB-231 breast, 78.2%; with RXF 393 renal, 114%; in the test with SF-268 CNS, 98.9%; in the test with SF-295 CNS it was 75%; with SF-539 CNS, 101%. Besides, the values for the growth with UACC-257 melanoma and in the test on M14 melanoma were 88.2% and 93.1%, respectively.
Regarding `C#CC[C@@H]1C[C@]2(C)[C@H]3CC[C@@H]4[C@H]5[C@H](C(=C)C)CC[C@]5(C(=O)O)CC[C@@]4(C)[C@]3(C)CC[C@H]2C(C)(C)[C@H]1O`, the growth with NCI-H23 lung was 47.9%; in the test with NCI-H226 lung, 29.1%; in the test with NCI-H322M lung, 67.5%; in the test on HOP-62 NSCLC, 59%; in the test with NCI-H460 lung, 10.4%; in the test with HOP-92 NSCLC, -6.27% (active). The growth is 61.8% in the test on NCI-H522 lung; 16.9% in the test with A549/ATCC NSCLC; -1.51% (active) in the test on 786-0 renal; 83.2% in the test with COLO 205 colon; 57.4% in the test on DU-145 prostate; 35.1% in the test with K-562 leukemia. The growth was 53% in the test on MALME-3M melanoma; 20.8% with MDA-MB-231 breast; 6.63% (active) in the test on RXF 393 renal; 66.5% with SF-268 CNS; 12.8% in the test on SF-295 CNS; 53.8% in the test on SF-539 CNS. Moreover, the growth was 70.9% in the test with UACC-257 melanoma and 60.3% with M14 melanoma.
